About 7,900 targets were measured; listed, in parts, are those with a hit and a random draw of the rest. About 0.6% of all pairs of compound and target were hits. Unmarked numbers belong to inactive results.
Columns and labels:
Experiment in all cases: log2 fold change, soluble protein after heating vs DMSO (PISA); higher = thermal stabilisation; K562 cells, 10 uM, 30 min; active = over 0.2 and 3.5 SD of the protein, either way, in both replicates (recomputed)
[1] = compound: CC[C@@H]1C(=O)N(C)c2cnc(Nc3ccc(C(=O)NC4CCN(C)CC4)cc3OC)nc2N1C1CCCC1
Summary of the method: (§1)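 Soluble protein was defined as the supernatant after 21,000xg for 90 min. It came from K562 cells at 2×10^6 cells/mL given 10 μM compound for 30 min, heated in aliquots for 3 min across 48°C-58°C, pooled, and extracted in PBS with 0.5% NP-40 at 4°C, and was quantified by TMTpro 16plex LC-MS/MS with equalised channel sums. Thermal stability against control samples, from duplicates, is reported as log2 fold change.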

[2] = compound: CC[C@@H]1C(=O)N(C)c2cnc(Nc3ccc(C(=O)N[C@H]4CC[C@H](N5CCN(CC6CC6)CC5)CC4)cc3OC)nc2N1C(C)C [volasertib]
Summary of the method: as §1

[3] = compound: CC[C@H](C)N1C=C(C2=C(C=C(C=C21)C3=CN=C(C=C3)N4CCNCC4)C(=O)NCC5=C(C=C(NC5=O)C)C)C
Summary of the method: as §1

[4] = compound: CC[C@H](C)[C@@H](C(=O)N[C@@H]([C@@H](C)O)C(=O)N[C@@H](CC(C)C)C(=O)[C@]1(CO1)C)NC(=O)[C@H]([C@@H](C)CC)N(C)C(=O)C [epoxomicin]
Summary of the method: as §1

[5] = compound: CCn1c(C(=O)N(C2CC2)C2CC2)cc2c3c(ncn3C)c(Nc3cc(C)n(C)n3)nc21
Summary of the method: as §1

[6] = compound: CCn1cc(-c2ccnc3[nH]c(-c4cccc(CN(C)C)c4)cc23)c(-c2ccc(NC(=O)N(C)C)cc2)n1
Summary of the method: as §1

[7] = compound: CN(C)CC(=O)Nc1ccc2[nH]c(=O)c3ccccc3c2c1
Summary of the method: as §1

[8] = compound: CN(CCOC1=CC=C(C=C1)C[C@H]2C(=O)NC(=O)S2)C3=CC=CC=N3 (racemic) [rosiglitazone]
Summary of the method: as §1

[9] = compound: CN1C2=C(C3=C1C(=O)N(N=C3)CC4=CC(=CC=C4)N)SC(=C2)S(=O)C
Summary of the method: as §1

[10] = compound: CN1CCC(CNc2ccc3ncc(-c4cccc(OC(F)(F)F)c4)n3n2)CC1
Summary of the method: as §1

Chain of UniProt Q96T51 (Q96T51 whole entry, looked up): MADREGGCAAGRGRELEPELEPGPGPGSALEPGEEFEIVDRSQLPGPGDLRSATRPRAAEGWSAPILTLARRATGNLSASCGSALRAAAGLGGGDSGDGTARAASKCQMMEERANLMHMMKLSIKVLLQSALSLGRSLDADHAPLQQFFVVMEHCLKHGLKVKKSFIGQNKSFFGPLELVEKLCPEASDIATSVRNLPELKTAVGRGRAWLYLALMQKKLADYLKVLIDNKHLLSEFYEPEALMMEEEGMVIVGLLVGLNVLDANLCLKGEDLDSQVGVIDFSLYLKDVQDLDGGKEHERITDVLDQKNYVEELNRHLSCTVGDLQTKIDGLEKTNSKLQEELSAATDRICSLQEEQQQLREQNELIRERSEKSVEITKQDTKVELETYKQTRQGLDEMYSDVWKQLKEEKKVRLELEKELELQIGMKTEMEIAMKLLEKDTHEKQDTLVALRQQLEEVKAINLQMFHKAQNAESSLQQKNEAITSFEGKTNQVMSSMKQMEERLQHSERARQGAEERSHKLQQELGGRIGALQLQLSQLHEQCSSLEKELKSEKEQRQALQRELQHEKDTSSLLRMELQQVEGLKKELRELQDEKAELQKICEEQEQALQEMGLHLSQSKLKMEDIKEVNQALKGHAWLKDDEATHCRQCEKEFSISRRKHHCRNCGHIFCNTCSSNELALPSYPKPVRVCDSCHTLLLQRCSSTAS
Chain of UniProt Q86VR2 (Q86VR2 whole entry, looked up): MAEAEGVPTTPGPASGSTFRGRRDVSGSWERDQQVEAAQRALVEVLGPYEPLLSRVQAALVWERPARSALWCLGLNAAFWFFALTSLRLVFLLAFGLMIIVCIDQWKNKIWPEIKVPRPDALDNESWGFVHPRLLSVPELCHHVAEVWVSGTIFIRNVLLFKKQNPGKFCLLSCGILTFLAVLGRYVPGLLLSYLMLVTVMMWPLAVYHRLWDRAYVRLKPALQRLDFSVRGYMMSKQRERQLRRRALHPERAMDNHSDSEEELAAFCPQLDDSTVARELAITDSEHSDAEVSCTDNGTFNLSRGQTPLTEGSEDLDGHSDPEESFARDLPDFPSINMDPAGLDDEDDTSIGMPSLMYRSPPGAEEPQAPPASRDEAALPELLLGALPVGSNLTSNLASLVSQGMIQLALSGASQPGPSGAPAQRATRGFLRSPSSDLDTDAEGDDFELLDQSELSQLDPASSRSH
Chain of UniProt Q9NPQ8 (Q9NPQ8 whole entry, looked up): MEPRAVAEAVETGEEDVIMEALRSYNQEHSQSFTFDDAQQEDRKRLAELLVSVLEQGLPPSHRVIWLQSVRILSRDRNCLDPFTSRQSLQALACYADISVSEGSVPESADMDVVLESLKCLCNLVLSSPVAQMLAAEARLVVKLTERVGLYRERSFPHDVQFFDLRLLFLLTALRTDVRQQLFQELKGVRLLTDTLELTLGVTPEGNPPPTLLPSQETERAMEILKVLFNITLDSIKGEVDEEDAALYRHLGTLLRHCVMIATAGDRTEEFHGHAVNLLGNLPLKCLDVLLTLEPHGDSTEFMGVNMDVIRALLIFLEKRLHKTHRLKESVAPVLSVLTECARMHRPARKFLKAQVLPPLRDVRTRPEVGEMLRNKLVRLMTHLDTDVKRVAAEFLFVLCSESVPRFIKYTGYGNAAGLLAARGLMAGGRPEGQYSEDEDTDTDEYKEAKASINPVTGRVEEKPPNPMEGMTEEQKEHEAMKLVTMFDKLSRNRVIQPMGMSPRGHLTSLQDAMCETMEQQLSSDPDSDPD
Chain of UniProt O00584 (O00584 whole entry, looked up): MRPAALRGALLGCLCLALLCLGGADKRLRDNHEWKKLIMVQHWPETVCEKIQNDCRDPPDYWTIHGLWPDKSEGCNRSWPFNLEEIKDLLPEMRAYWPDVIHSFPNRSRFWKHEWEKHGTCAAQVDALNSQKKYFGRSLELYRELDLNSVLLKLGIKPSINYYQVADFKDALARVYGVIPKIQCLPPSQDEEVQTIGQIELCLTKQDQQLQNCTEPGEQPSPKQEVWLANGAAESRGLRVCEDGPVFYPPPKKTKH
Chain of UniProt Q5VTB9 (Q5VTB9 whole entry, looked up): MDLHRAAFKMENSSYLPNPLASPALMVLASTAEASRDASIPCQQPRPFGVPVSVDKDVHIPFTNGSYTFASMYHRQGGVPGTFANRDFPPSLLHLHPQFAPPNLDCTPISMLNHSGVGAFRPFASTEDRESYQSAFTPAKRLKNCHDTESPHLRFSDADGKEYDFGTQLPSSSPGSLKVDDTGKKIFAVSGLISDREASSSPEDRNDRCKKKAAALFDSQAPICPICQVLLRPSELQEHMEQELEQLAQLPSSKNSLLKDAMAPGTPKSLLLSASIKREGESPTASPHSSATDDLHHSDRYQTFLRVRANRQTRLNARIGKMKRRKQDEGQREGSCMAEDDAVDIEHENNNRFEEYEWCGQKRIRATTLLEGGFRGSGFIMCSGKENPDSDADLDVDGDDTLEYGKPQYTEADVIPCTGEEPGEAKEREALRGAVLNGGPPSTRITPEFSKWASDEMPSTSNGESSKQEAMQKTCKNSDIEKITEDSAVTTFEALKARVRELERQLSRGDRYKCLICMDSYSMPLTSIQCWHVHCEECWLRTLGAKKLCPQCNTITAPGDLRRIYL
Chain of UniProt Q13530 (Q13530 whole entry, looked up): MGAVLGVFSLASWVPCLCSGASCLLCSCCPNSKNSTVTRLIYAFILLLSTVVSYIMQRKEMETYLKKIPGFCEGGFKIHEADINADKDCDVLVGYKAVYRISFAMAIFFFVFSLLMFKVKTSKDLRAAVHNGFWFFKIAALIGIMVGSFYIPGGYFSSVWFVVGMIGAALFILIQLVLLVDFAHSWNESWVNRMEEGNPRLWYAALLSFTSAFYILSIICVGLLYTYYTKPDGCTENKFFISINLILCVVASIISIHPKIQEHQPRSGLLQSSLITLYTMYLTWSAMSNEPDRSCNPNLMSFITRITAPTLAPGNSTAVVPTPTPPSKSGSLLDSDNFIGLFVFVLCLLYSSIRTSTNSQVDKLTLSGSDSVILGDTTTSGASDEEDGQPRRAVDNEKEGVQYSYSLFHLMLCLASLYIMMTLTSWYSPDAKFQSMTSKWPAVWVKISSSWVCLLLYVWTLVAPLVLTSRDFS
Chain of UniProt Q8IZE3 (Q8IZE3 whole entry, looked up): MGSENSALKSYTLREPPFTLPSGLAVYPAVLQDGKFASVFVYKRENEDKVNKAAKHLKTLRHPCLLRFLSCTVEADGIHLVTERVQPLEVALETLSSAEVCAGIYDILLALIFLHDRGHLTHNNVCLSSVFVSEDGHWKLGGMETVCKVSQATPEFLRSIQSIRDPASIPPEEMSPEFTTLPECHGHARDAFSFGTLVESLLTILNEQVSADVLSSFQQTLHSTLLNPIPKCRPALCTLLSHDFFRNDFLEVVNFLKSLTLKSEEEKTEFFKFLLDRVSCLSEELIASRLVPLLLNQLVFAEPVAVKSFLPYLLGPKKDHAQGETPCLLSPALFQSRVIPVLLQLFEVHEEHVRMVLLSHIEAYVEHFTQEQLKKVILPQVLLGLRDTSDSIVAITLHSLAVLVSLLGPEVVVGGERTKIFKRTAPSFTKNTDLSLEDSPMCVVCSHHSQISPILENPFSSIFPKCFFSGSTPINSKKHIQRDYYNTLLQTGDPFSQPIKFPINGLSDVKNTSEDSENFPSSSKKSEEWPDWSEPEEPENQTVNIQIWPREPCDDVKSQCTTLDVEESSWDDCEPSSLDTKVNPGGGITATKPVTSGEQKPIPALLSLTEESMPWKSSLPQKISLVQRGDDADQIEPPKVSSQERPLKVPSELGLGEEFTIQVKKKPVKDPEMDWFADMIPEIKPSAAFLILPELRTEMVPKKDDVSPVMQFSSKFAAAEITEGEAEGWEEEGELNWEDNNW
Chain of UniProt Q8NBN7 (Q8NBN7 whole entry, looked up): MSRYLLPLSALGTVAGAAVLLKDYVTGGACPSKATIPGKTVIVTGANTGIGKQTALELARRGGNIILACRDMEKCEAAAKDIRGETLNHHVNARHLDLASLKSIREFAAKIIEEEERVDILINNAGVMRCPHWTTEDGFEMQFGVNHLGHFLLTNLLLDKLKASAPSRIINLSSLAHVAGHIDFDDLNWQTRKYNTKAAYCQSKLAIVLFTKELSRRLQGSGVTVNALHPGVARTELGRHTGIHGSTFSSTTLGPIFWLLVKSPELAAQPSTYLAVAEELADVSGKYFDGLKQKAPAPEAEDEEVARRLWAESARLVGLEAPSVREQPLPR
Chain of UniProt Q99961 (Q99961 whole entry, looked up): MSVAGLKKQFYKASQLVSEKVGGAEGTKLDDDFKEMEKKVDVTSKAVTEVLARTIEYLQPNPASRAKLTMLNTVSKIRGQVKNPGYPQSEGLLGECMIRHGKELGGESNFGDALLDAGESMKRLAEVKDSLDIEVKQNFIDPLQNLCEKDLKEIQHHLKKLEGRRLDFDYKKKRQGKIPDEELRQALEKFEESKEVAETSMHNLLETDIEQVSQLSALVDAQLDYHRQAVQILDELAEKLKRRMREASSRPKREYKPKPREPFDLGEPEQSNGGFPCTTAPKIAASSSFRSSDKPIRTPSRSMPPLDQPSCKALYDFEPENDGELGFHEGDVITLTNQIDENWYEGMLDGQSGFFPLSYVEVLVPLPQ
Chain of UniProt Q96I25 (Q96I25 whole entry, looked up): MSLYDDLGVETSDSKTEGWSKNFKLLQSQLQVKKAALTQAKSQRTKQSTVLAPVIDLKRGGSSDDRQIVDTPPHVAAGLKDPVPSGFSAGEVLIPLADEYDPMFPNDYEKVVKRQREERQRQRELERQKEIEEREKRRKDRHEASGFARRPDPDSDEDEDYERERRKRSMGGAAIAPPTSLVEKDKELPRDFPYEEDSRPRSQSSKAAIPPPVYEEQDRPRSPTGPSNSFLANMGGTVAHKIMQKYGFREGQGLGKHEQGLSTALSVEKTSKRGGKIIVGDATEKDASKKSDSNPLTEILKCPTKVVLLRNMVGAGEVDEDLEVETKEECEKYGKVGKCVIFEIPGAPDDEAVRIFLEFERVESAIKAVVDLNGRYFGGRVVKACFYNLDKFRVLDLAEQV
Chain of UniProt O95059 (O95059 whole entry, looked up): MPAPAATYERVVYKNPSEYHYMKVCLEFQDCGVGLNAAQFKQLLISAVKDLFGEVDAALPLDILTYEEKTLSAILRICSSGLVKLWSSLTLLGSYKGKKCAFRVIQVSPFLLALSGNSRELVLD

Row | Target | log2 fold change [1] | log2 fold change [2] | log2 fold change [3] | log2 fold change [4] | log2 fold change [5] | log2 fold change [6] | log2 fold change [7] | log2 fold change [8] | log2 fold change [9] | log2 fold change [10]
1 | ROCK2 (UniProt O75116) | -0.033 | -0.139 | -0.009 | 0.063 | -0.028 | -0.178 | 0.007 | 0.177 | -0.02 | -0.042
2 | RPS9 (UniProt P46781) | 0.203 | 0.339 | 0.02 | -0.24 | 0.025 | 0.088 | -0.095 | -0.078 | 0.174 | 0.146
3 | RIC8A isoform 3 (UniProt Q9NPQ8) | -0.149 | -0.526 (active) | 0.11 | 0.061 | -0.009 | 0.036 | 0.011 | 0.095 | -0.005 | -0.186
4 | SESN2 (UniProt P58004) | -0.244 | -0.522 (active) | 0.165 | 0.083 | 0.061 | -0.292 | 0.115 | -0.081 | 0.015 | -0.247
5 | RNASET2 (UniProt O00584) | -0.275 (active) | -0.196 | 0.023 | -0.027 | 0.039 | 0.045 | 0.036 | -0.006 | -0.036 | -0.413 (active)
6 | SLC1A3 (UniProt P43003) | -0.065 | 0.003 | 0.018 | 0.087 | 0.037 | -0.101 | -0.048 | -0.021 | -0.286 | 0.254
7 | RDH13 (UniProt Q8NBN7) | -0.154 | -0.06 | 0.06 | 0.022 | 0.009 | -0.058 | 0.051 | 0.013 | -0.059 | -0.318 (active)
8 | RPRD1B (UniProt Q9NQG5) | -0.057 | -0.245 (active) | 0.077 | 0.075 | 0.009 | -0.005 | 0 | 0.052 | -0.059 | -0.077
9 | RPS4X (UniProt P62701) | 0.173 | 0.419 | 0.056 | -0.22 | 0.032 | 0.108 | -0.089 | -0.086 | 0.177 | 0.148
10 | RAC1 (UniProt P63000) | -0.024 | 0.03 | 0.026 | 0.019 | 0.019 | 0.044 | 0.05 | 0.069 | -0.067 | 0.35 (active)
11 | SDHAF2 (UniProt Q9NX18) | 0.089 | 0.093 | -0.081 | -0.057 | 0.053 | 0.06 | -0.004 | 0.02 | 0.037 | 0.045
12 | RAB5C isoform 2 (UniProt P51148) | 0.004 | 0.045 | -0.024 | 0 | 0.029 | -0.002 | 0 | -0.011 | -0.032 | 0.018
13 | RETREG3 (UniProt Q86VR2) | -0.04 | -0.132 | 0 | 0.048 | 0.026 | -0.043 | 0.008 | 0.016 | -0.02 | -0.149
14 | SCYL3 isoform 2 (UniProt Q8IZE3) | -0.114 | -0.327 (active) | 0.047 | 0.058 | 0.034 | -0.101 | -0.021 | -0.012 | -0.05 | -0.015
15 | RNF220 (UniProt Q5VTB9) | -0.047 | -0.114 | 0.085 | -0.021 | -0.045 | -0.043 | -0.03 | 0.002 | -0.045 | 0.003
16 | RALY (UniProt Q9UKM9) | 0.113 | -0.05 | 0.136 | -0.277 | 0.012 | 0.173 | 0.001 | -0.134 | 0.358 | 0.092
17 | RPP14 (UniProt O95059) | 0.079 | 0.07 | -0.048 | -0.06 | 0.013 | 0.08 | -0.04 | -0.021 | -0.076 | 0.244 (active)
18 | SH3GL1 (UniProt Q99961) | -0.137 | -0.459 (active) | 0.082 | 0.008 | -0.077 | -0.028 | 0.091 | 0.062 | -0.006 | -0.196
19 | RSPRY1 (UniProt Q96DX4) | 0.082 | -0.001 | -0.019 | 0.034 | 0.006 | -0.034 | -0.014 | 0.011 | -0.176 | 0.219 (active)
20 | RPS20 isoform 2 (UniProt P60866) | 0.114 | 0.31 | -0.009 | -0.103 | -0.02 | 0.065 | -0.03 | -0.037 | 0.091 | 0.063
21 | SLC18B1 (UniProt Q6NT16) | 0.031 | -0.114 | -0.034 | 0.022 | 0.068 | -0.005 | -0.134 | -0.044 | -0.035 | -0.592 (active)
22 | RMC1 (UniProt Q96DM3) | -0.192 | -0.416 (active) | 0.095 | -0.025 | -0.041 | 0.042 | -0.023 | 0.005 | -0.039 | -0.146
23 | SCAF11 (UniProt Q99590) | 0.145 | 0.153 | -0.092 | -0.074 | -0.007 | 0.176 | -0.142 | -0.04 | 0.148 | 0.25
24 | SERINC3 (UniProt Q13530) | 0.165 | 0.075 | -0.144 | -0.092 | 0.029 | -0.064 | 0.043 | 0.049 | -0.014 | 0.046
25 | RUFY1 (UniProt Q96T51) | -0.145 | -0.355 (active) | 0.07 | -0.015 | 0.009 | 0.06 | 0.033 | 0.036 | 0.032 | -0.058
26 | RAD50 isoform 2 (UniProt Q92878) | -0.069 | -0.228 (active) | 0.041 | 0.041 | -0.012 | -0.001 | 0.025 | 0.031 | -0.03 | -0.074
27 | RBM17 (UniProt Q96I25) | -0.08 | -0.422 (active) | 0.085 | 0.066 | -0.271 | -0.059 | 0.048 | 0.099 | 0.088 | -0.037
28 | RDH10 (UniProt Q8IZV5) | 0.068 | 0.037 | 0.034 | -0.026 | -0.056 | 0.021 | -0.006 | 0.021 | -0.19 | 0.09
29 | SCAMP2 (UniProt O15127) | -0.009 | 0.052 | -0.01 | 0.001 | 0.065 | 0.043 | 0.061 | -0.043 | -0.006 | -0.1
30 | RABGGTA (UniProt Q92696) | 0.029 | -0.087 | -0.013 | 0.021 | -0.032 | -0.051 | -0.015 | 0.054 | -0.111 | -0.023

Reference: the supplement of paper PMC10849652
